Source: ChEMBL document CHEMBL3433997, “St. Jude Leishmania screening dataset” (2016)

How the values were obtained:
Format in all cases: functional
[1] = target: Solute carrier family 2, facilitated glucose transporter member 1 (Homo sapiens) (UniProt P11166); assay: ST_JUDE_LEISH: Cytotoxicity at 2uM final concentration against transgenic Leishmania Mexicana promastigotes LmGLUT1 that are glucose transport deficient and complemented with the human glucose transporter GLUT1. Activity is measured by DNA content using SYBR green in vitro
Sequence of Solute carrier family 2, facilitated glucose transporter member 1 (Homo sapiens) (P11166 whole entry): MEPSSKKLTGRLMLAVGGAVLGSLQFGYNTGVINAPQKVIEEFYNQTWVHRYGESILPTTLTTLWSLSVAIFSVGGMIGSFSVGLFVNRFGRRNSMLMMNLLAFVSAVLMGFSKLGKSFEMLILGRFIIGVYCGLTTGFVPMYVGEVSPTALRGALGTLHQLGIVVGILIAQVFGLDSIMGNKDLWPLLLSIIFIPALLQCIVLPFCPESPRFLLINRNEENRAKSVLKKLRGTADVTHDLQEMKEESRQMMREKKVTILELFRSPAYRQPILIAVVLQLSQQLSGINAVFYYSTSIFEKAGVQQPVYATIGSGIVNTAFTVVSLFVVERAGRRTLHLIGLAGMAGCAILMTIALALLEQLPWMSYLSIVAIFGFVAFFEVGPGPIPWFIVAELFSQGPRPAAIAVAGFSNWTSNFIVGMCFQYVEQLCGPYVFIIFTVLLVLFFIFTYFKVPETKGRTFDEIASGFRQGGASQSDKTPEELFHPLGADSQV

[2] = target: Hexose transporter 1 (Plasmodium falciparum) (UniProt O97467); assay: ST_JUDE_LEISH: Cytotoxicity at 2uM final concentration against transgenic Leishmania Mexicana promastigotes LmPfHT that are glucose transport deficient and complemented with the Plasmodium falciparum hexose transporter. Activity is measured by DNA content using SYBR green in vitro
[3] = target: Glucose transporter (Leishmania mexicana) (UniProt O61059); assay: ST_JUDE_LEISH: Cytotoxicity at 2uM final concentration against transgenic Leishmania Mexicana promastigotes LmGT2 that are glucose transport deficient and complemented with the L. Mexicana glucose transporter 2. Activity is measured by DNA content using SYBR green in vitro

| Compound | inhibition [1] [%] | inhibition [2] [%] | inhibition [3] [%] |
| --- | --- | --- | --- |
| COc1ccc2c(=NN=Cc3ccccc3)cc(C)[nH]c2c1 | 12.1 | 11.5 | 8.31 |
| O=c1cc(NCCCNCc2cccc(OC(F)(F)C(F)F)c2)[nH]c2ccccc12 | 6.11 | 7.27 | 5.78 |
| O=C(c1cc2nc3c(c(C(F)(F)F)n2n1)CCc1ccccc1-3)N1CCN2CCCC2C1 (centres undefined) | 2.06 | 2.1 | 2.07 |
| CC1(CCN2CCC(c3c[nH]c4cnccc34)CC2)CCCc2c(Br)cccc2C1=O (centres undefined) | 54.7 | 25.4 | 95.5 |
| COc1ccc(CC(=O)Nc2ccc(Nc3nc(C)cc(N4CCCC4)n3)cc2)cc1 | 46 | 51.5 | 16.1 |
| COc1cc(F)c2nccc([C@@H](O)CN3CCC(NC(=O)OCc4ccccc4)C(F)C3)c2c1 (some centres undefined) | 11.6 | 16.3 | 3.75 |
| Cc1ccc(-c2ccn(Cc3cccc(OCc4ccccc4)c3)n2)cn1.Cc1ccc(-c2ccnn2Cc2cccc(OCc3ccccc3)c2)cn1 | 2.15 | 1.4 | -0.57 |
| CCOC(=O)c1ccc(NC(=O)Nc2cccc(-c3cccc(-c4nc5ccccc5[nH]4)c3)c2)cc1 | 10.4 | 7.84 | 8.27 |
| CCCCCC1c2[nH]c3ccccc3c2CCN1C(=O)OCc1ccccc1 (centres undefined) | 7.38 | 6.98 | 7.22 |
| O=C(Nc1ccc(-c2cccc(-c3nc4cc(C(F)(F)F)ccc4[nH]3)c2)cc1)c1csnn1 | 16.1 | 23.4 | 14.2 |
| Cc1cccc(NC(=O)c2ccc(C(=O)NC3CCN(CC4CCCCC4)C3)cc2)c1 (centres undefined) | 5.04 | 3.98 | -1.15 |
| CCOCCCn1c(=N)c(C(=O)NCc2ccc(F)cc2)cc2c(=O)n3cccc(C)c3nc21 | 4.22 | 10.1 | -1.34 |
| Cc1ccc(-n2c(C)nc3c(Nc4ccc(-c5ccncc5)cc4)ncnc32)c(C)c1 | 91.7 | 95.1 | 81 |
| COc1cc(C(C)C)ccc1N1CCN(CCCCNC(=O)c2ccc(NC(=O)c3ccc(Cl)cc3)cc2)CC1 | 4.1 | 1.59 | 2.26 |
| COc1ccc(-c2nc3cccnc3n2CC(=O)Nc2cc(Cl)c(Cl)cc2Cl)c(OC)c1 | -3.62 | -1.91 | -2.74 |
| O=C(Nc1ccc(C(=O)N2CCN(CCN3CCN(c4cccc(C(F)(F)F)c4)CC3)CC2)cc1)c1cc(Cl)cc(Cl)c1 | 3.84 | 0.79 | 2.52 |
| CCOc1ccc2nc(C)cc(N/N=C/c3cccc([N+](=O)[O-])c3)c2c1 | 0.39 | 0.05 | -1.04 |

| Compound | inhibition [1] [%] | inhibition [2] [%] | inhibition [3] [%] |
| --- | --- | --- | --- |
| Fc1ccc2[nH]c(-c3cccc(-c4ccc(CN5CCN(CCN6CCOCC6)CC5)cc4)c3)nc2c1 | 1.26 | 1.68 | 1.79 |
| Cc1ccc2nc3c(cc(C(=O)NCCc4ccccc4)c(=N)n3CCCOC(C)C)c(=O)n2c1 | -0.01 | 0.31 | -1.76 |
| CO/N=C(\C)c1ccc2c(c1)CCN(CCC1CCC(NC(=O)c3cccc(-c4noc(C)n4)c3)CC1)CC2 (centres undefined) | 3.41 | -1.53 | 0.75 |
| COc1cc(Cc2cnc(N)nc2N)ccc1OCc1ccc(NC(C)=O)cc1 | 1.71 | 4.96 | 3.61 |
| O=C(Cc1c[nH]cn1)Nc1cccc(-c2ccc(-c3nc4cc(F)ccc4[nH]3)s2)c1 | 3.94 | 6.17 | 0.26 |
| COc1ccc(C2CC(c3cccs3)=NN2C(=O)COc2cccc(C(C)=O)c2)cc1OC (centres undefined) | 0.04 | -0.46 | -2.22 |
| CN/C(=C\[N+](=O)[O-])NCCSCc1cc(C)c(CN(C)C)s1 | 5.43 | 5.21 | 5.98 |
| CCC[C@@H]([C@@H](Cc1ccc(C)s1)C(=O)N[C@@H](CNC(C)=O)C(=O)Nc1nccs1)N(O)C=O | 12 | 9.56 | 8.72 |
| Cc1ccc(-n2c(Cc3cccc4ccccc34)nnc2SCCC#N)c(C)c1 | 5.99 | 5.29 | 8.9 |
| Cc1cccc2nc(-c3ccc(-c4cccc(CN5CCCC5CN)c4)s3)[nH]c12 (centres undefined) | 2.06 | -0.2 | -0.03 |
| C=CCc1cc(Cc2cnc(N)nc2N)cc(CCC)c1O | -0.63 | -0.27 | -0.78 |
| O=C(Nc1cc(C(F)(F)F)ccc1Cl)c1ccc(Cn2cc(Br)cn2)cc1 | 1.23 | 0.15 | -9.62 |
| CCOc1ccccc1CON1C(N)=NC(N)=NC1(C)C | 4.48 | 3.69 | 7.54 |
| N#Cc1ccc2[nH]c(-c3ccccc3)nc2c1 | 7.3 | 6.06 | 5.78 |
| CCCCCCCc1c(C)nc2c(OC)cccc2c1O | 5.31 | 8.11 | -0.9 |
| CC(C)(C)c1ccc(S(=O)(=O)Nc2ccccc2N2CCOCC2)cc1 | 6.54 | 4.11 | 0.2 |
